The results in this text go back to PubChem BioAssay (Tox21).

The nature of experiment [1]: qHTS RealTime-Glo MT Cell Viability Assay in HepG2 cells - 32 hour (AID 1224877). Note: nearly all actives have a fitted effect of over 55% in size. The procedure, abridged:
(§1)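 HepG2 suspension premixed with RealTime-Glo reagents is plated at 600 cells per well and left 5 h at 37 C/5% CO2. Compounds in DMSO then go in, and bioluminescence reflecting viable cell number is recorded over 40 h.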
Background: qHTS replaces the single test concentration by a dilution series.

The nature of experiment [2]: A CellTox Green Cytotoxicity Assay to monitor cytotoxicity in HepG2 cells - 24 hour (AID 1224878). Note: nearly all actives have a fitted effect of over 45% in size. Note: potency is the fitted concentration of half-maximal effect. The procedure, abridged: (§2)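 Read-out is fluorescence of a cyanine dye excluded from live cells that stains DNA of dead HepG2 cells, with signal proportional to cytotoxicity. Plates were read at 0, 8, 16, 24, 32 and 40 h after compound addition.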
Experiment [3] in a line: A CellTox Green Cytotoxicity Assay to monitor cytotoxicity in HepG2 cells - 40 hour (AID 1224879). Note: nearly all actives have a fitted effect of over 40% in size. Note: potency is the fitted concentration of half-maximal effect. The procedure, abridged:
as §2

Experiment [4] is described as follows: qHTS RealTime-Glo MT Cell Viability Assay in HEK293 cells - 0 hour (AID 1224880). Note: top concentration of the series differs between compounds; nearly all actives have a fitted effect of over 45% in size. In a few lines:
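Cells were seeded together with NanoLuc luciferase and a prosubstrate that viable cells reduce to a luciferase substrate. After a 5 h incubation at 37 C/5% CO2, compounds were added and luminescence was measured repeatedly during 40 h of treatment.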

The nature of experiment [5]: A CellTox Green Cytotoxicity Assay to monitor cytotoxicity in HEK293 cells - 32 hour (AID 1224881). Note: nearly all actives have a fitted effect of over 40% in size. The procedure, abridged:
(§3)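 Nonlytic real-time cytotoxicity: HEK293 + CellTox Green reagent plated, 5 h preincubation, pintool compound addition (23 nL in DMSO), 37 C for 40 h, fluorescence measured at successive time points.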

Experiment [6] in a line: A CellTox Green Cytotoxicity Assay to monitor cytotoxicity in HepG2 cells - 0 hour (AID 1224882). Note: nearly all actives have a fitted effect of over 35% in size. In a few lines: as §2
The nature of experiment [7]: A CellTox Green Cytotoxicity Assay to monitor cytotoxicity in HepG2 cells - 32 hour (AID 1224883). Note: nearly all actives have a fitted effect of over 50% in size. The procedure, abridged: as §2
Experiment [8] is described as follows: A CellTox Green Cytotoxicity Assay to monitor cytotoxicity in HEK293 cells - 8 hour (AID 1224884). Note: nearly all actives have a fitted effect of over 35% in size. The procedure, abridged: as §3
A short description of experiment [9]: qHTS RealTime-Glo MT Cell Viability Assay in HepG2 cells - 16 hour (AID 1224885). Note: nearly all actives have a fitted effect of over 50% in size. The procedure, abridged:
as §1

A number with no mark means an inactive call. Inconclusive results are not listed. The source made the active and inactive calls. Calls come from the whole dose curve; as a rule, active = well fitted curve in the direction sought with a large enough effect in the repeat runs; inconclusive = weak or mixed curves; inactive = no such curve, though single readings can be large; an effect the other way counts as inactive or inconclusive.
% is set by controls: 0 for no effect and ±100 for the full control effect.

Turning to `CCC1Nc2cc(Cl)c(S(N)(=O)=O)cc2S(=O)(=O)N1` (centres undefined), the call in experiment [1], in [4] and in experiment [9] was inactive. The Potency entry in [2], in [3], in [5], in experiment [6], in experiment [7] and in [8] was “inactive” in each case.
Turning to `CN(C)CCOCCN(C)CCO`, the compound was classed as inactive in experiment [1], in experiment [4] and in experiment [9]. The Potency entry in experiment [2], in [3], in experiment [5], in experiment [6], in [7] and in experiment [8] was “inactive” in each case.
Consider `OC(CCN1CCCCC1)(c1ccccc1)c1ccccc1`, for which the result in experiment [1] and in experiment [9] was inactive. Also, the Potency entry in experiment [2], in experiment [3], in experiment [5], in [6], in experiment [7] and in experiment [8] was “inactive” throughout.
Take `CN[C@@H]1[C@@H](O)[C@@H](O[C@@H]2[C@H](O)[C@H](O[C@H]3OC(CN)=CC[C@H]3N)[C@@H](N)C[C@H]2N)OCC1(C)O` (some centres undefined): the outcome in [1], in [4] and in experiment [9] was inactive. For the same compound, the Potency result in experiment [2], in experiment [3], in [5], in [6] and in experiment [7] was “inactive” in each case.
On to `CC1CCC(C(C)(C)S)C(=O)C1` (centres undefined), for which the result in experiment [1], in experiment [4] and in experiment [9] was inactive. Moreover, the Potency entry in experiment [2], in [5], in experiment [6], in experiment [7] and in experiment [8] was “inactive” throughout.
For the compound `CC(C)(C)NCCO`, the result in [1], in experiment [4] and in [9] was inactive. Moreover, the Potency entry in [2], in experiment [3], in experiment [5], in [6] and in experiment [7] was “inactive” throughout.
Take `CCCCCN(CCCOC)C(=O)C(CCC(=O)O)NC(=O)c1ccc(Cl)c(Cl)c1` (centres undefined): the outcome in experiment [1] and in [9] was inactive. The Potency entry in experiment [5] and in experiment [8] was “inactive” each time.
Regarding `CC(=O)/C=C/c1ccco1`, the compound was classed as inactive in experiment [1], in experiment [4] and in experiment [9]. The Potency result in [2], in experiment [3], in [5], in experiment [6], in experiment [7] and in experiment [8] was “inactive” in each case.
For `CC(=O)c1ccc2c(c1)CCCC2`, the outcome in [1] and in experiment [9] was inactive. For the same compound, the Potency result in [2], in experiment [3], in [5], in experiment [6] and in experiment [8] was “inactive” each time.
On to `Nc1ccc(S(=O)(=O)Nc2ccccn2)cc1`, for which the result in experiment [1], in experiment [4] and in [9] was inactive. Also, the Potency result in experiment [2], in experiment [3], in experiment [5], in experiment [6] and in experiment [7] was “inactive” throughout.
Take `c1ccccc1`: the call in [1], in experiment [4] and in experiment [9] was inactive. In addition, the Potency result in experiment [2], in experiment [3], in [5], in [6] and in experiment [8] was “inactive” throughout.
On to `NS(=O)(=O)c1cc2c(cc1Cl)NC(CC1CCCC1)NS2(=O)=O` (centres undefined), for which the result in experiment [1], in experiment [4] and in experiment [9] was inactive. Also, the Potency entry in [3], in [5] and in experiment [8] was “inactive” in each case.
On to `Cc1oc(=O)oc1CN1CCN(c2cc3c(cc2F)c(=O)c(C(=O)O)c2n3C(C)S2)CC1` (centres undefined), for which the compound was classed as inactive in experiment [1] and in experiment [4]. In experiment [2], the Potency is 0.535 µM (active). Moreover, the Potency result in experiment [5] and in experiment [6] was “inactive” each time.
Take `C=CCOc1cc(Cl)ccc1C(=O)NCCN(CC)CC`: the outcome in experiment [1], in [4] and in experiment [9] was inactive. The Potency entry in [2], in experiment [3], in experiment [6], in experiment [7] and in experiment [8] was “inactive” in each case.
With `O=C(O)c1c(Cl)ccc(Cl)c1Cl`, the call in [1] and in [9] was inactive. Moreover, the Potency result in [2], in experiment [3], in experiment [5], in [6], in experiment [7] and in experiment [8] was “inactive” each time.
`Cc1ccc(C(=O)C(=O)O)cc1C`: the outcome in [1], in experiment [4] and in [9] was inactive. Moreover, the Potency result in [2], in experiment [6] and in [7] was “inactive” each time.
Consider `Cc1ccccc1C`, for which the compound was classed as inactive in experiment [1], in experiment [4] and in [9]. The Potency result in [2], in experiment [3], in experiment [5], in [6], in [7] and in experiment [8] was “inactive” throughout.
`O=S(=O)(O)SSS(=O)(=O)O`: the compound was classed as inactive in [1], in [4] and in [9]. Also, the Potency entry in experiment [2], in [3], in [5], in experiment [6], in [7] and in [8] was “inactive” throughout.
For `CCCCCCCC/C=C\CCCCCCCC(=O)OC[C@@H](O)[C@H]1OC[C@H](O)[C@H]1O`, the call in experiment [1], in [4] and in [9] was inactive. The Potency result in [2], in [3], in [5] and in experiment [6] was “inactive” in each case.
As to `CCNC(=O)NCCCOc1cccc(CN2CCCCC2)c1`, the result in [1] and in experiment [4] was inactive. Further, the Potency in [3] is 26.8 µM (active). For the same compound, the Potency result in experiment [5], in experiment [6] and in experiment [8] was “inactive” throughout.
Take `CC(=O)OC(C)c1ccccc1` (centres undefined): the result in [1], in experiment [4] and in experiment [9] was inactive. In addition, the Potency entry in experiment [2], in experiment [3], in experiment [5], in experiment [6], in experiment [7] and in experiment [8] was “inactive” throughout.
As for `Nc1ccc(S(=O)(=O)NC(=O)c2ccccc2)cc1`, the compound was called inactive in [1], in experiment [4] and in experiment [9]. For the same compound, the Potency entry in experiment [2], in [3], in experiment [5], in experiment [6], in [7] and in experiment [8] was “inactive” throughout.
`FC(F)(F)/C(=N\OCC1OCCO1)c1ccc(Cl)cc1`: the compound was called inactive in [1], in experiment [4] and in experiment [9]. Besides, the Potency result in experiment [2], in experiment [3], in [5], in [6] and in experiment [8] was “inactive” throughout.
Take `CCCCC(C)C(=O)O` (centres undefined): the result in experiment [4] and in [9] was inactive. The Potency result in experiment [5] was “inactive”.
Regarding `Nc1cc(C(=O)O)ccc1Cl`, the call in experiment [1] and in experiment [9] was inactive. Moreover, the Potency result in [2], in [3], in experiment [5], in [6], in experiment [7] and in [8] was “inactive” each time.
Turning to `O=S(=O)(O)c1cc(O)ccc1O`, the result in experiment [1], in [4] and in [9] was inactive. For the same compound, the Potency entry in experiment [5], in experiment [6] and in experiment [8] was “inactive” throughout.
As for `CCCCCCCCCCCCCCCCI`, the activity change, negative = cytotoxic in [1] was 7.46% [at 15.8 µM]; in [9] it was -8.4% [at 15.8 µM]. The cytotoxicity was -11% [at 15.8 µM] in experiment [2] and -4.1% [at 15.8 µM] in experiment [6]. Moreover, the cytotoxicity increase in experiment [3] was -12.9% [at 15.8 µM]; in experiment [5], -8.24% [at 15.8 µM]; in experiment [7] it was -12.6% [at 15.8 µM]; in [8], -6.52% [at 15.8 µM]. Besides, the activity change, negative = cytotoxicity in experiment [4] was -2.88% [at 15.8 µM].
In the case of `Cc1ccccc1C(=O)N1CC/C(=N\OS(=O)(=O)O)c2ccc(Cl)cc21`, the result in [1], in experiment [4] and in experiment [9] was inactive. In addition, the Potency in experiment [2] is 26.8 µM (active); in [3], 23.9 µM (active). Also, the Potency result in experiment [5] and in [8] was “inactive” throughout.
